From ChEMBL document CHEMBL3433997, “St. Jude Leishmania screening dataset” (2016)

Key:
Type in all cases: functional
[1] = biological target: Solute carrier family 2, facilitated glucose transporter member 1 (Homo sapiens) (UniProt P11166); assay: ST_JUDE_LEISH: Cytotoxicity at 2uM final concentration against transgenic Leishmania Mexicana promastigotes LmGLUT1 that are glucose transport deficient and complemented with the human glucose transporter GLUT1. Activity is measured by DNA content using SYBR green in vitro
[2] = biological target: Hexose transporter 1 (Plasmodium falciparum) (UniProt O97467); assay: ST_JUDE_LEISH: Cytotoxicity at 2uM final concentration against transgenic Leishmania Mexicana promastigotes LmPfHT that are glucose transport deficient and complemented with the Plasmodium falciparum hexose transporter. Activity is measured by DNA content using SYBR green in vitro
[3] = biological target: Glucose transporter (Leishmania mexicana) (UniProt O61059); assay: ST_JUDE_LEISH: Cytotoxicity at 2uM final concentration against transgenic Leishmania Mexicana promastigotes LmGT2 that are glucose transport deficient and complemented with the L. Mexicana glucose transporter 2. Activity is measured by DNA content using SYBR green in vitro

Solute carrier family 2, facilitated glucose transporter member 1 (Homo sapiens), sequence (P11166 whole entry): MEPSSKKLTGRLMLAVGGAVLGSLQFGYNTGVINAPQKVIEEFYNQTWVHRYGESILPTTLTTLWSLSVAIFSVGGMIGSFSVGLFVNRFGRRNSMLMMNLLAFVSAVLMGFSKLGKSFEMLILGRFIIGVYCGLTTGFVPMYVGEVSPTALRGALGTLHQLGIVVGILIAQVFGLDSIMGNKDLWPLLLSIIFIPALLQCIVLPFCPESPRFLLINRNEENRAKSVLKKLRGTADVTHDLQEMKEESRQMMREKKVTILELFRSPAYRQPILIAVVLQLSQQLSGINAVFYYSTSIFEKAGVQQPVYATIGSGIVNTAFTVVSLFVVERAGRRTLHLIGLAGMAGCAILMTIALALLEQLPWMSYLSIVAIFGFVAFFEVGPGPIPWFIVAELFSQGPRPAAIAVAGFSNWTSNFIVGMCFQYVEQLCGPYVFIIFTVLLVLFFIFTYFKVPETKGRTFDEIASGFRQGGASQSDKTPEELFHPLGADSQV

SMILES | inhibition [1] [%] | inhibition [2] [%] | inhibition [3] [%]
COc1ccc(C2C(C(=O)Nc3ccc(C)c(F)c3)c3cc(OC)c(OC)cc3C(=O)N2C)cc1 (stereo not given) | 2.11 | 3.41 | 3.34
CN1CCC(NCc2cccc(-c3ccc(S(=O)(=O)NCc4ccccc4)cc3)c2)CC1 | 8.1 | 7.9 | 10.3
COc1ccc(F)cc1-c1ccc(C(=O)N2CCCN(c3ccc(C(F)(F)F)cn3)CC2)cc1 | 2.4 | 1.75 | 4.03
O=C(NC1CCCc2ccccc21)[C@@H]1CCCN1C(=O)c1ccc(O)c(-c2ccc(Cl)c(Cl)c2)c1 (stereo not given in full) | 0.06 | -0.61 | -0.01
Cc1cc2ncn(-c3nccc(NCc4ccc(F)c(C)c4)n3)c2cc1C | 4 | 4.86 | 2.52
Cc1cc(N/N=C/c2ccccc2[N+](=O)[O-])c2cc(F)ccc2n1 | 2.14 | 1.95 | 0.94
Fc1ccc(-c2cncc(Nc3ccncc3)n2)cc1 | 6.02 | 7.91 | 8.39
CN1CCN(c2nsc3ccc(-c4ccc(NC(=O)Nc5ccccc5)cc4)cc23)CC1 | 2.28 | 0.56 | 0.99
CCCCC(O)c1cc(O)c2c(c1)OC(C)(C)CC2C1=CCN(Cc2ccc3ccccc3c2)CC1 (stereo not given) | -0.53 | 1.5 | 0.64
CC(C)(C)c1nn(-c2ccc(Cl)cc2)c2[nH]c(=O)c(CNC3CCCC3)cc12 | 7.6 | 6.85 | 8.31
Cc1nc(-c2cccc3c(NC(=O)Nc4ccc5nccc(N6CCN(C)CC6)c5c4)cccc23)no1 | 4.28 | 4.25 | 6.65
CN(C(=O)C(C)(C)Oc1ccc(Cl)cc1)C1CCN(CCCCCNC(=O)/C=C/c2ccc(Cl)c(Cl)c2)CC1 | 1.85 | 2.76 | 0.52
O=C(Nc1ccc(-c2cccc(-c3nc4cc(C(F)(F)F)ccc4[nH]3)c2)cc1)c1ccncc1 | 0.97 | 1.99 | 1.87
O=C(NC1CCCCC1)N(Cc1cccc(-c2ccc(CNCCc3ccccc3)cc2)c1)C1CCN(Cc2ccccc2)CC1 | 6.68 | 6.86 | 4.45
Nc1nc(N)c2cc(Cc3ccccc3Cl)cnc2n1 | -0.18 | 2.28 | 1.45
Cc1ccc(C(=O)NC2CCN(CCNC(=O)Nc3cc(C)nc4ccccc34)CC2)cc1 | -1.56 | 0.53 | -1.45
O=C(/C=C/c1ccc(Cl)c(Cl)c1)NCCCCCN1CCC(NC(=O)Nc2cc(Cl)ccc2Cl)CC1 | 9.69 | 8.99 | 9.67
CC(C)(C)c1ccccc1OC(=O)c1ccccc1 | -1.66 | -1.47 | -0.79

SMILES | inhibition [1] [%] | inhibition [2] [%] | inhibition [3] [%]
Cc1cc(-c2cccc(CNC3CCN(C)CC3)c2)ccc1S(=O)(=O)NCCc1ccccn1 | 0.29 | -0.31 | 0.73
CCCCCCN1CCC(NCc2cccc(C(F)(F)F)c2)CC1 | 9.06 | 12.2 | 6.27
Cc1cc(=NN=Cc2ccc(F)cc2)c2cc(F)ccc2[nH]1 | 2.6 | 3.14 | -7.33
COc1cccc(NC(=O)Cn2c(C)c(C(=O)C(F)(F)F)c3ccccc32)c1 | 2.88 | 1.7 | 2.26
COc1ccc(CCNCCCCCCNCCc2cccc([N+](=O)[O-])c2)cc1OC | 0.45 | 1.78 | 3.28
COc1c(C)cc(I)cc1CNCCCNc1cc(=O)c2ccccc2[nH]1 | 0.43 | -0.66 | -0.84
COc1cccc(C(=O)Nc2nc3c(s2)CCN(Cc2ccccc2N2CCNCC2)CC3)c1 | 12.3 | 13.7 | 10.7
CNCCNCc1cccc(-c2ccc(-c3nc4cc(C(F)(F)F)ccc4[nH]3)cc2)c1 | 0.41 | 2.51 | 2.03
Nc1cc(/C=C/c2ccc([N+](=O)[O-])s2)nc2ccccc12 | 16.4 | 16.5 | 8.5
CC(C)(C)c1ccc(CNC(=O)c2ccc(-c3nc4ccc(Cl)cc4[nH]3)cc2)cc1 | 1.67 | 1.77 | 1.63
COc1ccc(Nc2nc(N/N=C/c3ccc(O)cc3)nc(Nc3ccc([N+](=O)[O-])cc3)n2)cc1 | 1.19 | 2.44 | 0.87
CCc1cn2c3c(cc(C(=O)N[C@@H](Cc4ccccc4)[C@H](O)CNC(C)(C)CCCC(C)C)cc13)N(C)S(=O)(=O)C2 | 2.45 | 2.22 | 0.85
O=C(Nc1ccc(C(F)(F)F)cc1)NC1CCN(c2ccnc3ccccc23)CC1 | 4.74 | 3.35 | -3.98
Cc1cc(OCCCN2CCC(NS(=O)(=O)c3ccc(C(F)(F)F)cc3)CC2)c2ccccc2n1 | 1.59 | 0.36 | 0.63
CC(C)c1ccc(N(CC(=O)N/N=C/c2ccc(C(F)(F)F)cc2)S(=O)(=O)c2ccc(C(F)(F)F)cc2)cc1 | 4.88 | 2.56 | 3.25
CSc1ccc(NC(=O)Nc2cc(C)nc3ccccc23)cc1Br | -2.43 | 0.36 | 0.36
CC(O)C1CCCCN1C(=O)c1cccc(-c2ccc(-c3nc4ccccc4[nH]3)s2)c1 (stereo not given) | 3.87 | 5.96 | 5.38
